Measured values as given in PubChem BioAssay (Tox21).
Unmarked numbers belong to inactive results. Records with an inconclusive call do not appear. A call without a number means that no potency is given here. Calls of active or inactive are those of the source. Unless noted, calls follow the shape of the dose curve; as a rule, active = well fitted curve in the direction sought with a large enough effect in the repeat runs; inconclusive = weak or mixed curves; inactive = no such curve, though single readings can be large; an effect the other way counts as inactive or inconclusive.

Tests used:
[1] = qHTS assay to identify small molecule antagonists of the estrogen receptor alpha (ER-alpha) signaling pathway using the BG1 cell line in the presence of 0.1 nM 17-beta-estradiol - cell viability counter screen (AID 1259241); also: nearly all actives have a fitted effect of over 40% in size
How it was run: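 VM7Luc4E2 cells (endogenous full-length ER-alpha, 4xERE-luciferase), cultured 5 days in charcoal-stripped serum, exposed to compounds with 0.1 nM 17beta-estradiol (final) for 22 hr at 37C. Viability read in same wells as live-cell protease fluorescence after 30 min.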

[2] = qHTS assay to identify small molecule antagonists of the androgen receptor (AR) signaling pathway using the MDA cell line in the presence of 0.5 nM R1881 - cell viability counter screen (AID 1259242); also: nearly all actives have a fitted effect of over 45% in size
How it was run: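 Live-cell protease fluorescence, CellTiter-Fluor, 30 min at 37C. Cells: MDA-kb2, 3,000/well, preincubated 5 hr. Compounds plus 0.5 nM R1881 final, 16 hr, 37C, 0% CO2.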

[3] = target: Estrogen receptor (Homo sapiens) (UniProt P03372); assay: qHTS assay to identify small molecule antagonists of the estrogen receptor alpha (ER-alpha) signaling pathway using the BG1 cell line in the presence of 0.1 nM 17-beta-estradiol (AID 1259244); also: nearly all actives have a fitted effect of over 50% in size; also: potency is read from the fitted curve at half-maximal effect
Sequence of Estrogen receptor (Homo sapiens) (P03372 whole entry, looked up): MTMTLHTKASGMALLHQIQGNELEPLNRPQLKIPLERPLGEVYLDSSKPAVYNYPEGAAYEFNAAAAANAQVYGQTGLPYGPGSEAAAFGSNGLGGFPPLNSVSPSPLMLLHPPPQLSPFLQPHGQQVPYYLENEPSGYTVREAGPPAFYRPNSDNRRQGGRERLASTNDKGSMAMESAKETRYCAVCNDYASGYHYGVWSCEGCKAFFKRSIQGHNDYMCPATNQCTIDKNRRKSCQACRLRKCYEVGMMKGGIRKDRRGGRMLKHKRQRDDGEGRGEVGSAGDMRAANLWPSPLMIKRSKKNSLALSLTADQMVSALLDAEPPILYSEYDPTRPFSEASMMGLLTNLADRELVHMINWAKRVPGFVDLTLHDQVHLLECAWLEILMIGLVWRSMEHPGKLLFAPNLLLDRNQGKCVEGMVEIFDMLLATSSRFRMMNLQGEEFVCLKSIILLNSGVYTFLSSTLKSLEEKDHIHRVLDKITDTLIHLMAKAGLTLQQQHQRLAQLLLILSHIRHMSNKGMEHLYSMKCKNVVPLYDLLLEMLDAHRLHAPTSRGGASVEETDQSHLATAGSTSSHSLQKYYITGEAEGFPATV
How it was run: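 Luminescence after ONE-Glo (30 min, room temperature) measured ERE-luciferase activity in VM7Luc4E2 cells treated 22 h with compound and 0.1 nM final 17beta-estradiol as stimulator.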

[4] = qHTS assay to identify small molecule HDAC inhibitors (AID 1259364);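 also: wild-type HCT-116 cells with endogenous class I/II HDAC activity; top concentration of the series differs between compounds; nearly all actives have a fitted effect of over 45% in size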
How it was run: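 HCT-116 (wild type), 1,500 cells/well, overnight; compound 2 hr 37C 5% CO2; HDAC-Glo I/II reagent 30 min RT; luminescence readout.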

[5] = qHTS assay to identify small molecule HDAC inhibitors - cell viability counter screen (AID 1259365); also: series mostly up to about 92 µM; nearly all actives have a fitted effect of over 50% in size
How it was run: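 Wild-type HCT-116 cells, 1,500/well, cultured overnight, then compound-treated 2 h at 37 C. Viability measured as ATP luminescence with CellTiter-Glo after 30 min at room temperature.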

[6] = qHTS assay to identify small molecule agonists of the sonic hedgehog signaling (Shh) pathway - cell viability counter screen (AID 1259366); also: nearly all actives have a fitted effect of over 50% in size
How it was run: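 NIH/3T3-derived Gli1-Luc reporter cells, 2,000 per well, received compound after 4 h and were treated about 23 h at 37C. Viability measured in the same wells by CellTiter-Fluor fluorescence after 1 h.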

[7] = qHTS assay to identify small molecule antagonists of the sonic hedgehog signaling (Shh) pathway - cell viability counter screen (AID 1259367); also: nearly all actives have a fitted effect of over 55% in size
How it was run: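 Viability was read by CellTiter-Fluor fluorescence in the same wells, reagent added 23 hr into compound treatment and incubated 1 hr at 37C. The 3T3 Gli1-Luc reporter cells (2,000/well) received conditioned medium after compound and ran 24 hr.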

[8] = qHTS assay to identify small molecule agonists of the sonic hedgehog signaling (Shh) pathway (AID 1259368; calls by dose curve;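 also: NIH/3T3-derived 3T3Gli1-Luc cells carrying a stable Gli1-driven firefly luciferase reporter; series mostly up to about 92 µM; nearly all actives have a fitted effect of over 15% in size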)
How it was run: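 Read-out: firefly luciferase luminescence from a Gli1 response element reporter stably integrated in NIH/3T3-derived 3T3Gli1-Luc cells, measured 30 min at room temperature after reagent addition. Compound exposure lasted 24 hr at 37 C, 5% CO2.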

[9] = qHTS assay to identify small molecule antagonists of the sonic hedgehog signaling (Shh) pathway (AID 1259369; calls by dose curve; also: nearly all actives have a fitted effect of over 45% in size)
How it was run: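 Luminescence readout: firefly Luc under Gli1 response element in 3T3Gli1-Luc cells (NIH/3T3 clone). Antagonist mode, stimulation by conditioned medium; compound exposure 24hr at 37 C, 5% CO2.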

[10] = target: Estrogen receptor beta (Homo sapiens) (UniProt Q92731); assay: qHTS assay to identify small molecule agonists of the estrogen receptor beta (ER-beta) signaling pathway (AID 1259377; active = well fitted activation curve with a large enough effect in the signal ratio in the repeat runs, not every such curve was filed as active; the % refers to the signal ratio)
Sequence of Estrogen receptor beta (Homo sapiens) (Q92731 whole entry, looked up): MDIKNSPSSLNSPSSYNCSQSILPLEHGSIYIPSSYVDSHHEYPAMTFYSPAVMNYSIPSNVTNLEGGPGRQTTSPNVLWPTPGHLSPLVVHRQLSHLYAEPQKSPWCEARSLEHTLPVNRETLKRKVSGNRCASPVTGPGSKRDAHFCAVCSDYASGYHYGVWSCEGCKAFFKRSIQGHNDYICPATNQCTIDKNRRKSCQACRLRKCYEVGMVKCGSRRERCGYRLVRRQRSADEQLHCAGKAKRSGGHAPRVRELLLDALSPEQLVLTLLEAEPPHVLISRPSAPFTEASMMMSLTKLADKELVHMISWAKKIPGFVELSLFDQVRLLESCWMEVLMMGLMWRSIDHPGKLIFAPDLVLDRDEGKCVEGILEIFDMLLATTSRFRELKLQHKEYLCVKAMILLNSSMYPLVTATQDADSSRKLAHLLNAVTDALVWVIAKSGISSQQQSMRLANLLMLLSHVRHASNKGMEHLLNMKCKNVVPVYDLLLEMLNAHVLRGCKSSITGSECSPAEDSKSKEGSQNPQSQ
How it was run: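 ER-beta-UAS-bla HEK293T cells in medium with 2% charcoal-stripped FBS were exposed to compounds for 16 h at 37C. Beta-lactamase reporter activity was read as fluorescence after 2 h with LiveBLAzer B/G FRET substrate at room temperature.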

[11] = target: Estrogen receptor beta (Homo sapiens) (UniProt Q92731); assay: qHTS assay to identify small molecule antagonists of the estrogen receptor beta (ER-beta) signaling pathway (AID 1259378; active = well fitted inhibition curve with a large enough effect in the signal ratio in the repeat runs, not every such curve was filed as active; the % refers to the signal ratio)
How it was run: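 Antagonist mode: compounds added to beta-lactamase reporter HEK293T ER-beta-UAS cells stimulated with E2 (1nM final), 16 hr at 37C. LiveBLAzer B/G FRET substrate, 2 hours room temperature, fluorescence read-out.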

[12] = qHTS assay to identify small molecule agonists of the androgen receptor (AR) signaling pathway in the presence of an antagonist - cell viability counter screen (AID 1259379);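 also: MDA-kb2 human breast cancer cells carrying an MMTV luciferase reporter; series mostly up to about 92 µM; nearly all actives have a fitted effect of over 25% in size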
How it was run: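 Viability counter screen: CellTiter-Fluor fluorescence, measured in the same wells as the luciferase read-out. MDA-kb2 cells, 3,000/well, with nilutamide at 3.0uM final and compounds at 15 concentrations, 16 hr at 37C, 0% CO2.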

[13] = qHTS assay to identify small molecule agonists of the estrogen receptor beta (ER-beta) signaling pathway - cell viability counter screen (AID 1259380); also: nearly all actives have a fitted effect of over 30% in size
How it was run: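 Luminescence read-out (CellTiter-Glo, 30 min, room temp) taken in the same wells as the beta-lactamase reporter assay; ER-beta-UAS-bla HEK293T cells exposed to DMSO-dissolved compounds for 16 hr at 37C in 2% charcoal-stripped FBS medium.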

[14] = qHTS assay to identify small molecule antagonists of the estrogen receptor beta (ER-beta) signaling pathway - cell viability counter screen (AID 1259382);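 also: HEK293T cells carrying ER-beta-UAS-bla reporter stimulated with estradiol; series mostly up to about 92 µM; nearly all actives have a fitted effect of over 55% in size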
How it was run: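 Luminescent ATP read-out (CellTiter-Glo, 30 min, RT) taken in the same wells as the bla reporter assay. HEK293T ER-beta-UAS-bla cells in 2% charcoal-stripped FBS were exposed to compounds with 1nM E2 for 16 hr at 37C.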

[15] = target: Estrogen receptor (Homo sapiens) (UniProt P03372); assay: qHTS assay to identify small molecule agonists of the estrogen receptor alpha (ER-alpha) signaling pathway in the presence of an antagonist (AID 1259383; calls by dose curve; also: top concentration of the series differs between compounds; nearly all actives have a fitted effect of over 15% in size)
How it was run: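 Luciferase luminescence (ONE-Glo, 30min at room temperature) measured in VM7Luc4E2 cells after 22hr compound exposure at 15 concentrations, with 10.0nM ICI-182,780 final present; cells express endogenous ER-alpha and carry four EREs upstream of luciferase.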

[16] = qHTS assay to identify small molecule agonists or antagonists of the thyroid stimulating hormone receptor (TSHR) signaling pathway - wild type cell line counter screen (AID 1259384; calls by dose curve)
How it was run: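 Counter screen in untransfected Hek293: compounds (15-point titration, triplicate) plus phosphodiesterase inhibitor Ro20-1724 added after 18 h plating; 30 min RT. Intracellular cAMP via competitive d2/cryptate immunoassay, 1 h incubation.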

[17] = target: Androgen receptor (Homo sapiens) (UniProt P10275); assay: qHTS assay to identify small molecule antagonists of the androgen receptor (AR) signaling pathway using the MDA cell line in the presence of 0.5 nM R1881 (AID 1259243); also: nearly all actives have a fitted effect of over 50% in size
Sequence of Androgen receptor (Homo sapiens) (P10275 whole entry, looked up): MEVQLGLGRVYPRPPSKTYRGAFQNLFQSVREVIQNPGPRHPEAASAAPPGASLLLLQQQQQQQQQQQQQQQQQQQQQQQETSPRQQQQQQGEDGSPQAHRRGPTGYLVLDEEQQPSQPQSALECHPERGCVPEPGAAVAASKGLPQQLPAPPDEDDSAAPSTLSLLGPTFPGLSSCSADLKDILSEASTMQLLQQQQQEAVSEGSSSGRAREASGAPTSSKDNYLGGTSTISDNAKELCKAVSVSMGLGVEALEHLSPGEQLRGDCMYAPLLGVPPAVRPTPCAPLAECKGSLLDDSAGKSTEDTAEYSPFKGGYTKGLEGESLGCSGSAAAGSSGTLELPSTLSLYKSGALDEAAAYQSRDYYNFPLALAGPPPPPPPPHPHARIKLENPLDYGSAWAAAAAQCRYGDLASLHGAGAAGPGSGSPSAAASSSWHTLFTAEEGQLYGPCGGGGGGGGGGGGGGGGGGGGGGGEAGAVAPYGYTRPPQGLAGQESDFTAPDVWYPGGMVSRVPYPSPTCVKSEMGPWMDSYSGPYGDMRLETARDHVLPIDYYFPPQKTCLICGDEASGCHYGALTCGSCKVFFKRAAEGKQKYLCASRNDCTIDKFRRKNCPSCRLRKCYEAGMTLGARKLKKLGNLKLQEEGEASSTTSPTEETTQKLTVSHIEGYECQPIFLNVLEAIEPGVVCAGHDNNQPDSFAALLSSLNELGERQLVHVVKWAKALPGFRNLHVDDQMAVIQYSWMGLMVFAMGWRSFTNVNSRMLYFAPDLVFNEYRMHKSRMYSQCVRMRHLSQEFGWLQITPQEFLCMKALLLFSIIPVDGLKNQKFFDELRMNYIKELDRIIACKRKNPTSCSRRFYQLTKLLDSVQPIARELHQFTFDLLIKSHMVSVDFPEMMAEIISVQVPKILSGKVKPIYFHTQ
How it was run: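 MDA-kb2, MMTV-luc (AR/GR elements); 3,000 cells/well; cpd + 0.5 nM R1881 final; 16 hr 37C, 0% CO2; ONE-Glo 30 min RT; luminescence.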

[18] = qHTS assay to identify small molecule phospholipidosis (PLD) inducers (AID 1259344; active = well fitted curve in the direction sought with a large enough effect; an effect the other way counts as inactive or inconclusive)
How it was run: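 Phospholipid accumulation was scored by imaging: fixed, Hoechst-counterstained HepG2 cells stained with LipidTOX Red after 24 h compound exposure at 37 C. Read-outs were pit count and pit intensity per well or per cell, with amiodarone and DMSO controls.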

[19] = target: Androgen receptor (Homo sapiens) (UniProt P10275); assay: qHTS assay to identify small molecule agonists of the androgen receptor (AR) signaling pathway in the presence of an antagonist (AID 1259381; calls by dose curve; also: nearly all actives have a fitted effect of over 15% in size; also: potency is read from the fitted curve at half-maximal effect)
How it was run: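 Luciferase read-out (ONE-Glo, 30min room temperature) in MDA-kb2 MMTV-reporter cells; agonist mode run in presence of AR antagonist nilutamide, 3.0uM final. Compounds tested as 15-point series, 16hr exposure at 37C, 0% CO2.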

[20] = target: Thyrotropin receptor (Homo sapiens) (UniProt P16473); assay: qHTS assay to identify small molecule antagonists of the thyroid stimulating hormone receptor (TSHR) signaling pathway (AID 1259385; calls by dose curve; also: nearly all actives have a fitted effect of over 20% in size)
Sequence of Thyrotropin receptor (Homo sapiens) (P16473 whole entry, looked up): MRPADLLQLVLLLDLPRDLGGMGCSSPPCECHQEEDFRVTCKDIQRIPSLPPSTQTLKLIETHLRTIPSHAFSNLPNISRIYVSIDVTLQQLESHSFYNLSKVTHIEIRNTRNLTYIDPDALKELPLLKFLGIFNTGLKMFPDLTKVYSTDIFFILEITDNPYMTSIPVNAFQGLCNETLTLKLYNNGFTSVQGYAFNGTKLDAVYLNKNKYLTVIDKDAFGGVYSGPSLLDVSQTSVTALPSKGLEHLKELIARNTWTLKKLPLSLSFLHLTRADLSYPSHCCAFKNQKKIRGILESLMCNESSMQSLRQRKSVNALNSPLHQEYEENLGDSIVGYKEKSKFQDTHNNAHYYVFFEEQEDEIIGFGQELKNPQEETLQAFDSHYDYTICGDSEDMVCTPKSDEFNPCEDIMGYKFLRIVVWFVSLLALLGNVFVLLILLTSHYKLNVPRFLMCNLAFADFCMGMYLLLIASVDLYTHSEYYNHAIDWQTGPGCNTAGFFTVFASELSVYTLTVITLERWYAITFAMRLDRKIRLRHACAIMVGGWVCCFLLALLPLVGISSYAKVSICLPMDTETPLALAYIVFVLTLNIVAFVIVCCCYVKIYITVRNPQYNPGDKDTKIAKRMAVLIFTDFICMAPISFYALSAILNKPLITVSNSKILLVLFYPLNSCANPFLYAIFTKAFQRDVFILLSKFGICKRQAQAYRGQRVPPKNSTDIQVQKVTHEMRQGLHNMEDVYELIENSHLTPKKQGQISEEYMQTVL
How it was run: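 Antagonist mode: compound-treated TSHR-expressing HEK293 cells were stimulated with 1.5 ng/mL TSH (final) in presence of Ro20-1724 for 30 min at RT. HTRF cAMP detection after 1 h; each compound tested at 15 concentrations, triplicate.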

| SMILES | Potency [1] | Potency [2] | Potency [3] | Potency [4] | Potency [5] | Potency [6] | Potency [7] | Potency [8] | Potency [9] | Potency [10] | Potency [11] | Potency [12] | Potency [13] | Potency [14] | Potency [15] | outcome [16] | Potency [17] | outcome [18] | Potency [19] | Potency [20] |
| --- | --- | --- | --- | --- | --- | --- | --- | --- | --- | --- | --- | --- | --- | --- | --- | --- | --- | --- | --- | --- |
| CC(=O)CCC(C)=O | inactive | inactive | inactive | inactive | inactive | inactive | inactive | inactive | inactive | inactive | inactive | inactive | inactive | inactive | inactive | inactive |  |  |  |  |
| C=CC(=O)NCNC(=O)C=C | inactive | inactive | inactive |  | inactive |  | inactive | inactive |  |  |  | inactive |  | inactive | inactive | inactive | inactive | inactive | 48.6 µM (active) |  |
| CN1C(=O)C(O)N=C(c2ccccc2)c2cc(Cl)ccc21 (stereo not drawn) | inactive | inactive | 56.4 µM (active) | inactive | inactive | inactive | inactive | inactive |  | inactive |  | inactive | inactive | inactive | inactive |  |  | inactive |  |  |
| c1ccc(C2CC2)c(OCC2=NCCN2)c1 | inactive | inactive | inactive | inactive | inactive | inactive | inactive | inactive | inactive | inactive | inactive | inactive |  | inactive | inactive |  |  | inactive | inactive | inactive |
| CCCCCCCCCC(=O)O[C@H]1CC[C@H]2[C@@H]3CCC4=CC(=O)CC[C@@H]4[C@H]3CC[C@]12C | inactive | inactive | inactive | inactive | inactive | inactive | inactive | inactive | inactive |  | inactive |  | inactive | inactive | inactive |  |  | inactive |  |  |
| ClCc1cccc(Cl)c1 | inactive | inactive | inactive | inactive | inactive | inactive |  | inactive |  | inactive | inactive | inactive | inactive | inactive | inactive | inactive | inactive |  | inactive | inactive |
| Brc1ccccc1 | inactive | inactive |  | inactive | inactive | inactive | inactive | inactive | inactive | inactive | inactive |  | inactive | inactive | inactive | inactive | inactive |  | inactive | inactive |
| O=NN1CCCCCC1 | inactive | inactive |  | inactive | inactive | inactive | inactive |  | inactive |  |  | inactive |  | inactive | inactive | inactive | inactive |  | inactive | inactive |
| COC(=O)c1cncn1C(C)c1ccccc1 (stereo not drawn) | inactive | inactive | inactive | inactive | inactive | inactive | inactive | inactive | inactive |  |  | inactive | inactive | inactive | inactive | inactive |  | inactive |  | inactive |
